Experimental findings from PubChem BioAssay (NCI) are described below.

Compounds without any hit were thinned out: in the full panel of roughly 83,000, 20% have a hit.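 A percent growth of 40 corresponds to 60% growth inhibition; 0 means no net growth; -100 means all cells died. Active threshold: below 10.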 Unmarked numbers belong to inactive results. Calls of active or inactive are those of the source.

This test concerns HOP-92 NSCLC. Briefly: NCI-60 one-dose screen, 48 h (100 = growth as untreated, 0 = no growth, -100 = all killed). The settings on record: 10 µM unless noted. How it is done: Growth inhibition of the HOP-92 human Non-Small Cell Lung tumor cell line is measured as a screen for anti-cancer activity. Cells are grown in 96 well plates and exposed to the test compound for 48 hours. Compounds are tested at a single concentration, which is 10^-5 M for most compounds. The reported endpoint is percent growth (GI% or GIPRCNT), where numbers from 0 - 100% represent growth inhibition, and numbers from -100% - 0 represent cell death. For example, a value of 40 represents 60% growth inhibition. A value of 0 means no net growth occurred over the course of the experiment. A value of -40 indicates 40% of cells at the beginning of the experiment died by the end of the experiment. A value of -100 means all cells are dead at the end of the experiment.
NCI-60 Human Tumor Cell Lines Screen was performed using the standard one-dose NCI protocol, which is described in more detail at https://dtp.cancer.gov/discovery_development/nci-60/default.htm.
Compounds with GIPRCNT values below 10 were considered active. Activity score was based on GIPRCNT using the following formula: […]
Score is 0 for GIPRCNT values of 100 or above, 50 for GIPRCNT values of 0, and 100 for GIPRCNT values of -100.
For the compound `CCOC(=O)c1cnc2sc(-c3ccc(OC)cc3)nc2c1Cl`, the growth was 94.7%.

For the compound `N#C/C(=N\Nc1ccccc1)C(=O)Nc1cc(-c2ccccc2)nn1-c1ccccc1`, the growth was -18.6% (active).

In the case of `Cc1[nH]c(C(=O)Nc2ccc(C(N)=O)cc2OC(C)C)c(Cl)c1Cl`, the growth was 73.3%.

In the case of `O=C(Nc1ncc(Cc2cc(C(F)(F)F)ccc2Cl)s1)C(=S)N1CCOCC1`, the growth is 70.4%.

Turning to `C#Cc1cccc(Nc2nc(Cl)nc3cc(NC(=O)CCl)ccc23)c1`, the growth was -82.7% (active).

For `O=C(Nc1ncc(Cc2ccccc2Cl)s1)c1ccc2c(c1)OCCO2`, the growth was 56.3%.

In the case of `COc1ccc(Nc2nccc(Nc3ccc4[nH]ncc4c3)n2)cc1`, the growth is -1.08% (active).

Consider `Cc1[nH]c(C2CC(c3ccc(C(F)(F)F)c(F)c3)=NN2C)c(C)c1C(=O)NCC(F)(F)F` (stereo not given), for which the growth is 114%.

In the case of `CN1CCN(Cc2ccc(NC(=O)c3cncc(C#Cc4cnc(N)c5ccc(C#N)cc45)c3)cc2C(F)(F)F)CC1`, the growth is -15.2% (active).

In the case of `CC(=O)CC(=O)c1ccccc1.[Cu+2]`, the growth is 120%.

For the compound `c1ccc(Cn2cc3c(c2)-c2nc(Nc4ccccc4)ncc2CC3)cc1`, the growth was 50.4% [100 µM].

Turning to `COc1ccc(-c2ccc(-c3ccc(C(=N)N)o3)o2)cc1`, the growth is 27%.

Consider `COc1cccc(/C=C2\CCc3ccccc3C2=O)c1`, for which the growth is 64.3%.

For the compound `[2H]C([2H])([2H])Oc1c(F)cccc1/C=C/C(=O)/C=C(O)/C=C/c1cccc(F)c1OC([2H])([2H])[2H]`, the growth is 89.4%.

Consider `Cc1csc(Nc2nc(-c3cccc(Cl)c3)nc(C(Cl)(Cl)Cl)n2)n1`, for which the growth was 32.7%.

As to `C#Cc1ccc(NC(=O)Cc2ccc(/C=C/C(=O)c3nccn3C)cc2)cc1`, the growth was 96.5%.

For the compound `COc1ccccc1NC(=O)n1c(=O)cc(C)c2ccc(O)cc21`, the growth is 88.9%.

Turning to `CCCCC#Cc1c(I)n(C2OC(CO[Si](C)(C)C(C)(C)C)C3OC(C)(C)OC32)c(=O)[nH]c1=O` (stereo not given), the growth was -30.5% (active).

Turning to `CNC(=O)c1cc(Oc2cccc3nc(NC(=O)Nc4ccc(F)cc4F)ccc23)ccn1`, the growth is 41.4%.

`COc1ccc(-c2cc(-c3ccc(Cl)cc3)c(C#N)c(=O)n2CCCCC(=O)NO)cc1`: the growth is 87.2%.

Consider `COc1cc(C2CC(c3cccc(Nc4ccncc4)c3)=Nc3c(N)ncnc3N2)cc(OC)c1OC` (stereo not given), for which the growth is 76%.

On to `C=CCn1c(SCC(=O)Nc2ccc(C(=O)/C=C/c3ccc(Cl)cc3)cc2)nnc1-c1ccc(Cl)c(Cl)c1`, for which the growth was 70.2%.

For `CCOC(=O)c1cc(C(=O)c2cc(OC)cc(OC)c2)n2ccccc12`, the growth was 64.3%.

As to `COc1ccc(C2=NN3C(C2)c2cc(Br)ccc2OC3c2ccncc2)cc1` (stereo not given), the growth is 82.7%.

Consider `CC1(C)CC(=O)C2=C(C1)OC(C(=O)c1ccccc1)C2c1cccc(Oc2ccccc2)c1` (stereo not given), for which the growth was 13.4%.

In the case of `C#CC#CC#CC#CC#CC#CC#CC#CC[C@@H]1OC[C@H](COC(=O)O[C@@H](C(=O)O[C@H]2C[C@@]3(O)[C@@H](OC(=O)c4ccccc4)[C@@H]4[C@]5(OC(C)=O)CO[C@@H]5C[C@H](O)[C@@]4(C)C(=O)[C@H](OC(C)=O)C(=C2C)C3(C)C)[C@@H](NC(=O)c2ccccc2)c2ccccc2)O1`, the growth is 63.7%.

Regarding `C/C(=C(\c1ccc(OCCCN(C)C)cc1)c1ccc(OC(=O)Cc2ccccc2)cc1)c1ccc(Cl)cc1`, the growth is 51.8%.

Regarding `O=C(Nc1ccc2c(c1)-c1ccccc1C2)C1CC(=O)N(c2ccc3c(c2)OCO3)C1` (stereo not given), the growth was 65% [50 µM].

In the case of `O=c1ccc2c(ccc3ncccc32)o1`, the growth was 112%.

On to `Oc1ccc(C(c2ccc(O)cc2)c2ccc(Cl)cn2)cc1`, for which the growth was -8.51% (active).

For `Cc1c(C(=O)C(SC(=S)N2CCOCC2)SC(=S)N2CCOCC2)nnn1-c1ccc([N+](=O)[O-])cc1`, the growth is 92.9%.

Take `O=C(CN1C(=O)c2ccccc2S1(=O)=O)Nc1nc(-c2cc3ccccc3oc2=O)cs1`: the growth was 96.4%.

Turning to `OC1CSSC1Cn1cnc2c(Nc3ccc(F)c(Cl)c3)ncnc21` (stereo not given), the growth was 137%.

On to `Cc1ccc(C(=O)Nc2ccc(CN3CCN(C)CC3)c(C(F)(F)F)c2)cc1C#Cc1cnc(N)c2ccccc12`, for which the growth is -14.8% (active).

For `COc1ccc(-c2nc(SCCC(C)C)nc(N/N=C(/C)c3ccc(N)cc3)c2C#N)cc1`, the growth is 96.8%.

With `C=C1C(=O)O[C@H]2[C@H]1CC/C(COC(=O)NCc1ccc(Cn3c(=O)sn(CCCC)c3=O)cc1)=C\CC[C@@]1(C)O[C@@H]21`, the growth was -6.79% (active).

For `C#C[C@]1(O)CC[C@H]2[C@@H]3CC=C4c5sc(-c6ccccc6)nc5CC[C@]4(C)[C@H]3CC[C@@]21C`, the growth was 77%.

For `CCCCCCCCNc1ncnc2c1ncn2Cc1nnc2c3ccccc3c(Cl)nn12`, the growth is 3.23% (active).

For `CCOC(=O)c1c(C)n2c(=O)cc(C)c3c(OC(C)=O)c(OC(C)=O)cc1c32`, the growth was 71.8%.

Regarding `O=C1NCCN1/N=C/c1c(Cl)n(Cc2ccc(Cl)cc2)c2ccccc12`, the growth was 62.8%.
